Rows were chosen to be rich in hits. Some 4.8% of all compounds tested hit in one or more screens of this group.
Calb FLC: C. albicans growth inhibition with fluconazole, primary screen, CaCi-2 strain, Alamar Blue fluorescence; C. albicans CaCi-2 (fluconazole-resistant clinical isolate) + fluconazole, 48 h; 300,000 tested, 0.57% active; growth inhibition, % (concentration not given with the values);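 active = growth inhibition above about 58% in most replicates, limit read from the data, passing the limit was not always enough; inconclusive = exactly half the replicates above a set limit; inactive = most replicates below a set limit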;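 also: all wells also contain fluconazole at 8 µg/ml as a sub-toxic cotreatment; 0% = median of DMSO wells and 100% = median of geldanamycin control wells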
Mdm2 MdmX PPI: inhibitors of human Mdm2-MdmX association, primary screen, cell-based, luminescence, split luciferase, SaOS-2, uHTS; 330,000 tested, 3% active; Protein Mdm4 (Homo sapiens) + E3 ubiquitin-protein ligase Mdm2 (Homo sapiens), …; inhibition, % at 8 µM; SaOS-2 split-luciferase Mdm2/MdmX complementation;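 active = inhibition of at least 50% at 8 µM in the primary screen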
Target sequence (O15151 whole entry, looked up): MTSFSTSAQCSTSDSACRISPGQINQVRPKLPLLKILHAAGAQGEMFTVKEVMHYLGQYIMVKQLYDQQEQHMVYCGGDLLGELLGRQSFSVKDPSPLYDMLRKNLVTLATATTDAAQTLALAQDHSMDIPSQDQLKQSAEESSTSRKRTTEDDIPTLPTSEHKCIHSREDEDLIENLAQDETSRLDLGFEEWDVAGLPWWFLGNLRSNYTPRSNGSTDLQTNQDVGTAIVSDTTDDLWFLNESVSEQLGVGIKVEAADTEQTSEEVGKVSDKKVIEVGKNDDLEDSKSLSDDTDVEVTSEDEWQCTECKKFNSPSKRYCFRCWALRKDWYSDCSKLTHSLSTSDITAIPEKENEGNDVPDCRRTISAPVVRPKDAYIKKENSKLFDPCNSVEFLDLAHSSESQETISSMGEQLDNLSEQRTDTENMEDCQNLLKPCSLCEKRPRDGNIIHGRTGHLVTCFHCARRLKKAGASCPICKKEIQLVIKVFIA
Target sequence (Q00987 whole entry, looked up): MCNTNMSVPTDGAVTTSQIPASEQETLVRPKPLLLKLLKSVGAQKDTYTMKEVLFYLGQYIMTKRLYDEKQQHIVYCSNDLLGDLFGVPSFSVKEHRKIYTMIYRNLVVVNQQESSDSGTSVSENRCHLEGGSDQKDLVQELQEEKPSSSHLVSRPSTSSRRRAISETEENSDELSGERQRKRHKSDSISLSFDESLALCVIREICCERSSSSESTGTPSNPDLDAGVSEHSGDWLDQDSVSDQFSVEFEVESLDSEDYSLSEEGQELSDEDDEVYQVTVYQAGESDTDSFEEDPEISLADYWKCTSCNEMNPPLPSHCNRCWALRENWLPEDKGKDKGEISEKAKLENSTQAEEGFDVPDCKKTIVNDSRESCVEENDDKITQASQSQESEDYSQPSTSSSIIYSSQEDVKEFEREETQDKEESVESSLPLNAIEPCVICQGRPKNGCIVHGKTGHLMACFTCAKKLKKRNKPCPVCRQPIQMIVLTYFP
CSC inhib: cancer stem cell viability inhibitors, primary screen, luminescence; inhibition, % at 7.5 µM; 300,000 tested, 1.1% active; cancer stem cell-like cells viability; AID 2717, 2010; in the data active = inhibition above about 75%; inconclusive = no clear call, values can overlap the other calls; tested in HMLE shEcad cells
Beta apoptosis: inhibitors of cytokine-induced beta cell apoptosis, primary screen, luminescence; AID 435005, 2010; protection from apoptosis, % (no concentration beside the values); INS-1E cytokine-induced death, ATP luminescence, 48 h; percent of positive-control rescue, neutral wells zero; 300,000 tested, 0.8% active;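 active = Every replicate reaches about 75%, or at least half do and their mean reaches it too, limit read from the data; inconclusive = At least half of replicates reach the limit but their mean does not; inactive = Under half of replicates reach the limit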;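 also: 0% = cytokine-treated negative control wells and 100% = positive control rescue; higher means more ATP so stronger rescue from cytokine killing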
MPTP block: mitochondrial permeability transition pore inhibitors, primary screen, biochemical, isolated mouse mitochondria, absorbance; inhibition, % at 10 µM; 360,000 tested, 1.4% active; Ca2+ swelling absorbance, 30 min;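 active = inhibition of 50% or more, scaled per plate between neutral and stimulator controls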;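 also: 0% = DMSO wells given calcium and 100% = 1 mM EGTA wells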
Mdm2 MdmX conf: Mdm2-MdmX complex disruptors, retested hits, confirmation, luminescence, single concentration; 10,000 tested, 55% active; inhibition, % at 8 µM; Mdm2-MdmX binding, luminescent assay; shares compounds with Mdm2 MdmX PPI; AID 489028, 2010; in the data active = inhibition above about 40%
FLuc counter: full-length luciferase signal inhibition, confirmation, counter-screen for Mdm2/MdmX interaction inhibitor project, cell-based, single concentration, SaOS-2; shares compounds with Mdm2 MdmX PPI; SaOS-2 full-length luciferase counterscreen, luminescence; inhibition, % at 8 µM; 6,200 tested, 77% active; AID 504607, 2011;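 active = mean inhibition at 8 µM reaching about 37%, which flags the compound as non-specific, limit read from the data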;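 also: p53-null SaOS-2 cells with luciferase driven by a doxycycline-inducible promoter; compound on cells about two nights before reading with doxycycline added after day one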
Rh123 counter: fluorescence retest of MPTP screen hits in isolated mitochondria, single concentration | shares compounds with MPTP block | membrane potential, Rhodamine 123 fluorescence | inhibition, % at 10 µM | 5,000 tested, 78% active | AID 624504, 2012; in the data active = inhibition above about 22%;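 also: 0% = DMSO vehicle and 100% = positive control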
MPTP abs DR: mitochondrial permeability transition pore inhibitors, dose response, biochemical, absorbance, uHTS hits | IC50, µM | 780 tested, 58% active | AID 651561, 2012 | shares compounds with MPTP block | isolated mitochondria swelling; in the data active = IC50 below about 20 µM
MPTP counter DR: fluorescent counter-screen in isolated mitochondria, dose response, counter-screen for MPTP inhibitor project, biochemical, fluorescence, uHTS hits; shares compounds with MPTP block; isolated mitochondria counterscreen, fluorescence read-out; IC50, µM; 780 tested, 49% active; AID 651564, 2012; in the data active = IC50 below about 80 µM
An asterisk follows results filed as active; i = inactive; ? = inconclusive; nt = no result shown.

SMILES | Calb FLC | Mdm2 MdmX PPI | CSC inhib | Beta apoptosis | MPTP block | Mdm2 MdmX conf | Rh123 counter | others
C/C(=N\NC(N)=S)C1=CCC2C3CC[C@H]4CC(O)CC[C@]4(C)C3CC[C@]12C (some centres not stated) | -7.3 | 75.0* | nt | nt | 65.0* | 15.2 | 14.3 | MPTP abs DR=18.4*;MPTP counter DR=22*
Cc1cccc(CCNCc2cc3cccc(C)c3[nH]c2=O)c1 | -4.1 | 13.8 | 8.7 | -3.2 | 66.8* | nt | 43.7*
CCc1ccc(CN2CCN(Cc3ccc(SC)cc3)CC2)cc1 | -15.2 | 23.1 | 49.6 | -0.5 | 56.5* | nt | -7.4 | MPTP abs DR=i;MPTP counter DR=45.1*
CCCCCSc1cc(OC)c(CCN(C)C)cc1OC | 2.9 | 21.1 | 17.7 | 14.1 | 83.8* | nt | -8.2 | MPTP abs DR=6.33*;MPTP counter DR=>80
Cc1ccc(-c2cc(-c3ccc(C)cc3)[n+](-c3ccccc3)c(-c3ccc(C)cc3)c2)cc1 | 106.1* | 92.7* | 47.6 | 121.6* | 94.9* | 93.5* | 100.7* | FLuc counter=12.1
Cn1nc(-c2ccc(OCC(=O)N3CCN(Cc4ccccc4)CC3)cc2)c2ccccc2c1=O | 38.5 | 47.9 | -0.6 | 34.9 | 72.0* | nt | 43.0*
O=C(c1cc(C(=O)NCc2ccccc2)c(=O)n(Cc2ccccc2)c1)c1cc(Cl)ccc1O | -15.9 | 55.8* | 49.4 | 9.3 | 82.4* | 28.6 | 75.4*
Fc1ccc(C(OCCN2CCCC2)c2ccc(F)cc2)cc1 | 25.7 | -7.1 | nt | nt | -1.2 | nt | nt
O=c1[nH]c2ccccc2n1C1CCN(C(c2cc3ccccc3o2)c2nnnn2Cc2ccccc2)CC1 (configuration not stated) | nt | nt | nt | nt | 0.4 | nt | nt
CCOc1cccc(=NC2CCCCC2)c2c(C)n(C)c(C)c12 | 41.6 | 53.8* | -0.3 | 67.2 | 62.5* | 26.0 | 70.7*
CN(C)c1ccc(C=C(C#N)C#N)cc1 | 2.0 | 28.3 | 2.1 | 2.5 | 0.2 | nt | nt
Ic1ccccc1CN[C@@H]1C2CCN(CC2)[C@@H]1C(c1ccccc1)c1ccccc1 | nt | 94.4* | nt | nt | 87.4* | 42.0* | 0.7 | FLuc counter=65.8*
O=C1c2cccc(N3CCNCC3)c2C2CCCCN12 (configuration not stated) | nt | nt | nt | nt | -1.8 | nt | nt
COc1cc(O)c2c(c1)/C=C/C[C@H](O)[C@H](O)C(=O)CCC[C@H](C)OC2=O | nt | nt | nt | nt | 1.0 | nt | nt
CCCCCc1nc2c(c(=O)c3ccccc3n2C)c(=O)n1C1CCCCCC1 | 37.3 | 69.0* | 149.2* | 110.7* | 87.4* | 35.4 | -5.0
S=C(NCCc1ccccc1)N1Cc2ccccc2-n2nncc2C1 | nt | nt | nt | nt | -1.5 | nt | nt
Fc1ccc(C(OCCN2CCN(CCCc3ccccc3)CC2)c2ccc(F)cc2)cc1 | nt | 82.8* | 97.6* | 102.1* | 96.9* | 58.6* | 2.9 | FLuc counter=30.4
c1ccc(-c2ccncc2)cc1 | nt | 24.6 | nt | nt | 2.1 | nt | nt
CC1CN1P(=S)(c1ccccc1)N1CC1C (configuration not stated) | nt | nt | nt | nt | 0.5 | nt | nt
Cc1ccc(C(=O)N2CC2C)cc1 (configuration not stated) | nt | nt | nt | nt | 0.2 | nt | nt
Cc1ccccc1C(O)(Cc1ccccc1)C1CN2CCC1CC2 (configuration not stated) | -2.1 | 53.8* | 29.2 | -15.6 | 61.8* | 61.1* | -7.3 | FLuc counter=69.1*;MPTP abs DR=16.5*;MPTP counter DR=>80
c1ccc(-c2cc(-c3ccccc3)[n+](-c3ccccc3)c(-c3ccccc3)c2)cc1 | ? | 89.2* | 37.4 | 112.8* | 63.7* | 91.8* | 88.9* | FLuc counter=56.3*
CN1C2CCC1CC(OC(=O)c1ccc(Cl)cc1)C2 (configuration not stated) | -0.3 | 25.9 | 28.4 | nt | -2.4 | nt | nt
Cn1cccc1CN1CCN(C(=O)COc2ccccc2)CC1 | 8.4 | 1.6 | nt | -1.4 | 14.1 | nt | nt
CCCCN1C(=O)/C(=C\c2ccco2)C(=O)N(CCc2ccccc2)C1=O | 2.9 | -7.6 | -16.7 | -9.9 | 67.7* | nt | -6.3
SMILES | Calb FLC | Mdm2 MdmX PPI | CSC inhib | Beta apoptosis | MPTP block | Mdm2 MdmX conf | Rh123 counter | others
CCC(c1nnnn1C1CCCC1)N1CCC2(CC1)C(=O)NCN2c1ccccc1 (configuration not stated) | nt | nt | nt | nt | 0.5 | nt | nt
CCN1C(=O)C(=Cc2ccc(C)s2)C(=O)N(CC)C1=S | -1.2 | -36.1 | 11.1 | -4.3 | 72.6* | nt | -6.4
COc1ccc(C(c2ccc(OC)cc2)C(Cl)(Cl)Cl)cc1 | nt | 28.2 | 32.5 | -1.4 | 1.0 | nt | nt
Cc1c(NS(=O)(=O)c2ccccc2)ccc([N+](=O)[O-])c1Cl | nt | nt | nt | nt | 97.5* | nt | 89.9*
CC(C)(C)c1cc(C=C(C#N)C#N)cc(C(C)(C)C)c1O | nt | 96.1* | 80.6* | 117.1* | 108.1* | 94.4* | 89.2* | FLuc counter=11.8
CCCCCc1nc2ccccc2c(=O)n1-c1ccccc1[N+](=O)[O-] | 13.6 | -32.9 | -3.2 | -0.3 | 1.5 | nt | nt
O=C1Nc2ccccc2Oc2ccccc21 | nt | nt | nt | nt | 0.2 | nt | nt
CC(C)CCNC(=O)c1cc(C(=O)c2cc(Br)ccc2O)cn(CCC(C)C)c1=O | -10.6 | 33.8 | 10.4 | 8.4 | 93.3* | nt | 7.0 | MPTP abs DR=>100;MPTP counter DR=<2.5*
S=P(NCCSCc1ccccc1)(N1CC1)N1CC1 | nt | nt | nt | nt | -0.6 | nt | nt
CCOc1ccccc1N=C1SCCCN1C | 13.3 | 10.6 | -3.3 | -6.7 | -1.1 | nt | nt
Cc1cccc(CCNCc2cc3cc(C)cc(C)c3[nH]c2=O)c1 | 15.1 | -0.9 | 7.1 | 0.8 | -2.2 | nt | nt
CC(C)CCNC(=O)c1cc(C(=O)c2cc(F)ccc2O)cn(CCC(C)C)c1=O | 3.2 | -5.8 | -5.6 | -5.0 | 52.8* | nt | -2.0 | MPTP abs DR=i;MPTP counter DR=5.94*
CSc1ccc(CN2CCN(c3ccccc3C)CC2)cc1 | -5.5 | 16.5 | nt | nt | -0.1 | nt | nt
CN1[C@@H]2CC[C@H]1CC(OC1c3ccccc3CCc3ccccc31)C2 (some centres not stated) | nt | 71.5* | 32.8 | nt | 97.4* | 31.5 | 0.6 | FLuc counter=70.0*;MPTP abs DR=7.78*;MPTP counter DR=>80
c1ccc(CCCN2CCN(CCOC(c3ccccc3)c3ccccc3)CC2)cc1 | nt | 50.2* | 69.2 | 13.6 | 80.1* | 34.3 | -2.3 | FLuc counter=80.3*
CCCCCSc1cc(O)c(C(CNC)C(C)C)cc1OC (configuration not stated) | -30.0 | 46.4 | -4.5 | 19.9 | 15.3 | nt | nt
CCC1([N+](=O)[O-])COP(N)(=O)OC1 (configuration not stated) | nt | nt | nt | nt | -0.8 | nt | nt

Screens deposited in PubChem by several laboratories.
